Our source for the Potency values is PubChem BioAssay (Tox21).

Several values for one entry are separate records, joined by “and”; a condition that tells them apart may be missing. Identical values can stand only once. Inconclusive results are not listed. Where a call stands in place of a potency, no number is given. Where a structure was tested more than once in an assay, its records may differ in their call. Activity calls are given as the source filed them. The call rests on the fitted dose curve; in most records, active means well fitted cell-killing curve with a large enough effect in the repeat runs; inconclusive means weak or mixed curves, or effect the other way; inactive means no such curve, though single readings can be large or run the other way.
Potency means the concentration at half of the fitted maximal effect.

The nature of this assay: Caspase-3/7 induction in CHO-K1 cells by small molecules, qHTS cell viability counter screen (AID 1346979). Further: nearly all actives have a fitted effect of over 35% in size. Particulars: CellTiter-Fluor fluorescence, 17 h; series mostly up to 92.4 µM. From the text:
National Center for Advancing Translational Sciences [NCATS]
NIH Chemical Genomics Center [NCGC]
U.S. Environmental Protection Agency [EPA]
National Institutes of Environmental Health Sciences [NIEHS]
National Toxicology Program [NTP]
U.S. Food and Drug Administration [FDA]
Apoptosis is a process of programmed cell death and plays a central role in the development of multicellular organisms. It is a highly regulated process and induces cell death by activating caspases, which are the members of cysteine aspartic acid-specific protease (caspase) family. Caspases involved in apoptosis are classified by their mechanism of action as initiator caspases (caspase-2, -8, -9 and -10) and executioner caspases (caspase-3, -6, and -7). Inhibition of apoptosis results in number of cancers, autoimmune diseases, inflammatory diseases and viral infection. To identify small molecule compounds that induce apoptosis, a homogeneous, luminescent Caspase-Glo 3/7 assay was used. Wild type CHO-K1 cells were used to screen Tox21 libraries for identifying caspase-3/7 activity inducers. Also cytotoxicity of the compounds was tested in parallel by measuring the cell viability using CellTiter-Fluor assay system in the same wells.
Tox21 Assay Protocol Summary:
CHO-K1 cells were dispensed at 1,500 per well in 5uL of culture medium into white solid bottom 1536-well plates (Corning Life Sciences, Corning, NY) using a Multidrop Combi (Thermo Scientific, Waltham, MA) dispenser. The assay plates were incubated at 37 C and 5% CO2 for 5hr, and then 23nL of compounds dissolved in DMSO and positive control were transferred using a Pintool station (Wako, San Diego, CA). The assay plates were incubated at 37C and 5% CO2 for 17hr. For cytotoxicity read, after 16hr incubation at 37C, 1uL CellTiter-Fluor reagent (Promega Corporation, Madison, WI) was added to each well of the assay plates using Flying Reagent Dispenser (FRD, Aurora Discovery, San Diego, CA). After 1hr incubation at 37C and 5% CO2, the fluorescence signal was quantified using a ViewLux plate reader (PerkinElmer, Shelton, CT).
On to `NC1CCCCC1`, for which the Potency result is “inactive”.

In the case of `C/C=C/C=C/C(=O)O`, the Potency result was “inactive”.

Consider `Cc1cn([C@H]2C=C[C@@H](CO)O2)c(=O)[nH]c1=O`, for which the Potency entry was “inactive”.

Turning to `CNNCc1ccc(C(=O)NC(C)C)cc1`, the Potency entry was “inactive”.

With `Nc1ccc(O)c([N+](=O)[O-])c1`, the Potency was 47.1 µM (active).

As to `Nc1c2c(nc3ccccc13)CCCC2`, the Potency entry was “inactive”.

For the molecule `CN[C@H]1CC[C@@H](c2ccc(Cl)c(Cl)c2)c2ccccc21`, the Potency is 29.8 µM (active).

Take `O=C1NS(=O)(=O)c2ccccc21`: the Potency result is “inactive”.

For the molecule `C=CCc1ccc(O)c(OC)c1`, the Potency entry is “inactive”.

As for `O=C(Nc1ncc([N+](=O)[O-])s1)c1cccs1`, the Potency was 26.6 µM (active).

On to `CCCC[P+](CCCC)(CCCC)CCCC`, for which the Potency result was “inactive”.

Take `CC(=O)C(=O)O`: the Potency entry is “inactive”.

Take `CC(=O)CCC(=O)O`: the Potency result is “inactive”.

Consider `F[B-](F)(F)F`, for which the Potency result is “inactive”.

On to `CC1(C)S[C@@H]2[C@H](NC(=O)[C@H](N)c3ccccc3)C(=O)N2[C@H]1C(=O)O`, for which the Potency entry was “inactive”.

Consider `COc1ccc(CN(CCN(C)C)c2ccccn2)cc1`, for which the Potency entry is “inactive”.

As to `CCCCCCCCCCCCCCCC[N+](C)(C)Cc1ccccc1`, the Potency is 50.1 µM (active) and 39.3 µM (active) and 29.8 µM (active).

`CC12CCC(CC1)C(C)(C)O2`: the Potency result was “inactive”.

For the molecule `O=C1NC(=O)C(c2ccccc2)(c2ccccc2)N1`, the Potency entry is “inactive”.

On to `NS(=O)(=O)O`, for which the Potency entry is “inactive”.

Regarding `OC[C@H]1O[C@H](O[C@]2(CCl)O[C@H](CCl)[C@@H](O)[C@@H]2O)[C@H](O)[C@@H](O)[C@H]1Cl`, the Potency result was “inactive”.

On to `CN(C)C(=S)SC(=S)N(C)C`, for which the Potency is 1.4 µM (active) and 433 nM (active) and 2.11 µM (active).

On to `Cc1ncc([N+](=O)[O-])n1C`, for which the Potency result is “inactive”.

Turning to `CC(=O)CC(c1ccccc1)c1c(O)c2ccccc2oc1=O` (stereo not given), the Potency was 68.9 µM (active) and inactive.

Take `Cc1c(C(=O)O)c(O)cc2c1C(=O)c1c(O)c([C@@H]3O[C@H](CO)[C@@H](O)[C@H](O)[C@H]3O)c(O)c(O)c1C2=O`: the Potency was 33.5 µM (active) and 27.3 µM (active) and 23.7 µM (active).

For the molecule `O=C1c2c(O)cccc2Cc2cccc(O)c21`, the Potency result is “inactive”.

Take `Cc1ncc([N+](=O)[O-])n1CCO`: the Potency result was “inactive”.

Take `CCOC(N)=O`: the Potency entry is “inactive”.

Regarding `CC/C(=C(\c1ccccc1)c1ccc(OCCN(C)C)cc1)c1ccccc1`, the Potency is 54.4 µM (active) [middle of 4 runs].

In the case of `CN1CCc2cccc3c2[C@H]1Cc1ccc(O)c(O)c1-3`, the Potency is 55 µM (active) and 22.8 µM (active) and 23.7 µM (active).

`O=C(O)c1ccccc1`: the Potency result was “inactive”.

For the molecule `CCCCNC(=O)NS(=O)(=O)c1ccc(C)cc1`, the Potency result was “inactive”.

In the case of `CCN(CC)C(=O)c1cccc(C)c1`, the Potency result is “inactive”.

Take `CN(C)CCOC(c1ccccc1)c1ccccc1`: the Potency entry is “inactive”.

Turning to `O=C1OC2(c3ccccc31)c1cc(Br)c(O)c(Br)c1Oc1c2cc(Br)c(O)c1Br`, the Potency was 6.2 µM (active) and 22.3 µM (active) and 11.9 µM (active).

On to `Cc1cccc(C)c1`, for which the Potency entry is “inactive”.

In the case of `COc1ccc2cc(S(=O)(=O)N[C@H](CC(=O)N[C@H](Cc3ccc(CN4[C@H](C)CCC[C@@H]4C)cc3)C(=O)N(C)C(C)C)c3ccc4c(c3)OCO4)ccc2c1`, the Potency is 51.6 µM (active).

As for `CCCCC1(COC(=O)CCC(=O)O)C(=O)N(c2ccccc2)N(c2ccccc2)C1=O`, the Potency entry is “inactive”.

For the molecule `CCOc1ccc(NC(C)=O)cc1`, the Potency entry was “inactive”.

For the molecule `CCCCC(CC)C(=O)O` (stereo not given), the Potency entry is “inactive”.
